For ten molecules, growth inhibition results are on record in PubChem BioAssay (NCI).

Compounds without any hit were thinned out: in the full panel of roughly 79,000, 15% have a hit. Values without a mark were called inactive. Active and inactive are the calls of the source. No stated cut-off is given here; in the data, active means growth inhibition above about 70%; inactive means the rest.

The nature of test [1]: NCI Yeast Anticancer Drug Screen. Data for the rad50 strain (AID 155).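 Further: 0% = growth of vehicle-only cultures of the same strain.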 The conditions noted are these: S. cerevisiae rad50 strain growth inhibition, hits give high values. In a few lines: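 Yeast carrying a defined DNA repair defect were exposed to test compounds, and growth was compared with vehicle-treated controls to give percent inhibition.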
Test [2] in a line: NCI Yeast Anticancer Drug Screen. Data for the mec2-1 strain (AID 157). The conditions noted are these: S. cerevisiae mec2-1 strain, hits give high values. In a few lines: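 Using mec2-1 yeast: add compound, measure growth, express inhibition versus vehicle-treated cultures.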
Test [3] in a line: NCI Yeast Anticancer Drug Screen. Data for the sgs1 mgt1 strain (AID 161).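 Further: 0% = growth of cultures given vehicle only.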 The following applies: S. cerevisiae sgs1 mgt1 strain, hits give high values. In a few lines: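 This yeast growth screen uses a strain with defined DNA-repair lesions; compound-treated growth is compared with vehicle-treated growth.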
Test [4] in a line: NCI Yeast Anticancer Drug Screen. Data for the cln2 rad14 strain (AID 165).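 Further: 0% = growth equal to vehicle treated cultures.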 The following applies: S. cerevisiae cln2 rad14 strain, hits give high values. In a few lines: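 Yeast strain cln2 rad14, bearing defects in cell cycle control and DNA repair, serves as the test system; values reflect growth inhibition compared with vehicle.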
Test [5] is described as follows: NCI Yeast Anticancer Drug Screen. Data for the bub3 strain (AID 167). The conditions noted are these: S. cerevisiae bub3 mutant strain, hits give high values. In a few lines:
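Compounds were applied to a genetically altered yeast strain carrying a cell-cycle control defect. Growth inhibition was scored against vehicle-treated controls.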

Test [6] can be described thus: NCI Yeast Anticancer Drug Screen. Data for the mlh1 rad18 strain (AID 175). The following applies: S. cerevisiae mlh1 rad18 strain growth inhibition, hits give high values. In a few lines: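 Steps: expose repair-defective yeast to compound; measure growth; express inhibition against vehicle-treated controls.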
The mark [7] stands for this setting: at 5.0 µM (retest, dose inferred, filed as 0.5).
Setting [8] is: at 50.0 µM (retest, dose inferred, filed as 5.0).

In the case of `COc1ccc2nc3cc([N+](=O)[O-])ccc3c(NCCO)c2c1`, the growth inhibition in test [1] (setting [7]) was -24%; in test [1] (setting [8]) it was 77% (active); in test [1] (at 50.0 µM), 58.5%; in test [2] (setting [7]), -9%; in test [2] (setting [8]), 66%; in test [2] (at 50.0 µM) it was 47.8%. For the same molecule, the growth inhibition is -26% in test [3] (setting [7]); 80% (active) in test [3] (setting [8]); 44.6% in test [3] (at 50.0 µM); -6% in test [4] (setting [7]); 89% (active) in test [4] (setting [8]); 75.1% (active) in test [4] (at 50.0 µM). The growth inhibition in test [5] (setting [7]) is -18%; in test [5] (setting [8]) it was 30%; in test [5] (at 50.0 µM), 49%; in test [6] (setting [7]), 4%; in test [6] (setting [8]), 82% (active); in test [6] (at 50.0 µM), 49.9%.

Consider `CC(C)(C)C1CCC(SCCO)CC1` (stereo not given), for which the growth inhibition in test [1] (setting [7]) is -22%; in test [1] (setting [8]), 98% (active); in test [1] (at 50.0 µM), 97.5% (active); in test [2] (setting [7]), -2%; in test [2] (setting [8]), 95% (active); in test [2] (at 50.0 µM) it was 91.9% (active). Further, the growth inhibition in test [3] (setting [7]) was -3%; in test [3] (setting [8]), 98% (active); in test [3] (at 50.0 µM) it was 97.7% (active); in test [4] (setting [7]) it was -9%; in test [4] (setting [8]) it was 97% (active); in test [4] (at 50.0 µM) it was 90% (active). For the same molecule, the growth inhibition in test [5] (setting [7]) is -8%; in test [5] (setting [8]) it was 98% (active); in test [5] (at 50.0 µM), 95% (active); in test [6] (setting [7]) it was 14%; in test [6] (setting [8]) it was 99% (active); in test [6] (at 50.0 µM), 95.4% (active).

Consider `COc1cccc(C2c3cc4c(cc3OC(N3CCOCC3)C2C)OCO4)c1` (stereo not given), for which the growth inhibition in test [1] (setting [7]) was 25%; in test [1] (setting [8]), 16%; in test [1] (at 50.0 µM) it was -11.8%; in test [2] (setting [7]), 14%; in test [2] (setting [8]) it was 6%; in test [2] (at 50.0 µM), -9.25%. Besides, the growth inhibition in test [3] (setting [7]) is 9%; in test [3] (setting [8]) it was 7%; in test [3] (at 50.0 µM) it was 3.2%; in test [4] (setting [7]), 11%; in test [4] (setting [8]) it was 6%; in test [4] (at 50.0 µM), 8.45%. The growth inhibition in test [5] (setting [7]) was 26%; in test [5] (setting [8]), 13%; in test [5] (at 50.0 µM) it was 0.2%; in test [6] (setting [7]), 20%; in test [6] (setting [8]), 13%; in test [6] (at 50.0 µM), -3.05%.

As for `COc1cccc(C2c3cc4c(cc3OC(N3CCCC3)C2c2ccccc2)OCO4)c1O` (stereo not given), the growth inhibition was 24% in test [1] (setting [7]); 98% (active) in test [1] (setting [8]); 8.35% in test [1] (at 50.0 µM); 19% in test [2] (setting [7]); 99% (active) in test [2] (setting [8]); 13% in test [2] (at 50.0 µM). Besides, the growth inhibition in test [3] (setting [7]) was -2%; in test [3] (setting [8]) it was 95% (active); in test [3] (at 50.0 µM) it was 29.4%; in test [4] (setting [7]) it was -7%; in test [4] (setting [8]) it was 96% (active); in test [4] (at 50.0 µM), 13.2%. For the same molecule, the growth inhibition was 6% in test [5] (setting [7]); 95% (active) in test [5] (setting [8]); 26.4% in test [5] (at 50.0 µM); 18% in test [6] (setting [7]); 98% (active) in test [6] (setting [8]); 32.2% in test [6] (at 50.0 µM).

Consider `COc1ccc(OC)c(/C=C/c2ccnc3ccccc23)c1`, for which the growth inhibition was -3% in test [1] (setting [7]); 98% (active) in test [1] (setting [8]); 96.3% (active) in test [1] (at 50.0 µM); -1% in test [2] (setting [7]); 97% (active) in test [2] (setting [8]); 95.3% (active) in test [2] (at 50.0 µM). Further, the growth inhibition in test [3] (setting [7]) is -2%; in test [3] (setting [8]), 98% (active); in test [3] (at 50.0 µM), 97.2% (active); in test [4] (setting [7]), -4%; in test [4] (setting [8]) it was 97% (active); in test [4] (at 50.0 µM) it was 94.3% (active). Also, the growth inhibition is -1% in test [5] (setting [7]); 97% (active) in test [5] (setting [8]); 95% (active) in test [5] (at 50.0 µM); -2% in test [6] (setting [7]); 97% (active) in test [6] (setting [8]); 95.6% (active) in test [6] (at 50.0 µM).

As to `Cc1cc(C2C(O)C(c3cc(C)on3)C2(C)O)no1` (stereo not given), the growth inhibition is 0% in test [1] (setting [7]); 0% in test [1] (setting [8]); 72.2% (active) in test [1] (at 50.0 µM); -12% in test [2] (setting [7]); 13% in test [2] (setting [8]); 38.5% in test [2] (at 50.0 µM). Besides, the growth inhibition in test [3] (setting [7]) is 3%; in test [3] (setting [8]) it was 5%; in test [3] (at 50.0 µM) it was 62.6%; in test [4] (setting [7]), -2%; in test [4] (setting [8]) it was -7%; in test [4] (at 50.0 µM) it was -24.1%. Besides, the growth inhibition in test [5] (setting [7]) was 2%; in test [5] (setting [8]) it was -1%; in test [5] (at 50.0 µM) it was 8.1%; in test [6] (setting [7]), 16%; in test [6] (setting [8]), 17%; in test [6] (at 50.0 µM) it was 50.2%.

Regarding `O=C1/C(=C\c2ccc(Cl)cc2Cl)Sc2scc(-c3ccc(O)c(O)c3)[n+]21`, the growth inhibition in test [1] (setting [7]) was 18%; in test [1] (setting [8]), 55%; in test [1] (at 50.0 µM), 86.2% (active); in test [2] (setting [7]), 6%; in test [2] (setting [8]) it was 67%; in test [2] (at 50.0 µM), 76.9% (active). Further, the growth inhibition in test [3] (setting [7]) was 15%; in test [3] (setting [8]), 71% (active); in test [3] (at 50.0 µM) it was 97.8% (active); in test [4] (setting [7]), 1%; in test [4] (setting [8]) it was 71% (active); in test [4] (at 50.0 µM), 46.5%. In addition, the growth inhibition in test [5] (setting [7]) is -10%; in test [5] (setting [8]) it was 81% (active); in test [5] (at 50.0 µM), 85.7% (active); in test [6] (setting [7]), 28%; in test [6] (setting [8]) it was 68%; in test [6] (at 50.0 µM) it was 91.8% (active).

As for `Cc1cc(NCCCN(C)C)c2cc3ccc4cccc5ccc(c2n1)c3c45`, the growth inhibition in test [1] (setting [7]) is 1%; in test [1] (setting [8]), 54%; in test [1] (at 50.0 µM), 95.2% (active); in test [2] (setting [7]) it was -12%; in test [2] (setting [8]), 23%; in test [2] (at 50.0 µM), 90.4% (active). The growth inhibition was -3% in test [3] (setting [7]); 47% in test [3] (setting [8]); 94.8% (active) in test [3] (at 50.0 µM); -2% in test [4] (setting [7]); 25% in test [4] (setting [8]); 63.8% in test [4] (at 50.0 µM). In addition, the growth inhibition in test [5] (setting [7]) was -2%; in test [5] (setting [8]) it was 20%; in test [5] (at 50.0 µM), 94.5% (active); in test [6] (setting [7]), -2%; in test [6] (setting [8]), 58%; in test [6] (at 50.0 µM), 97.3% (active).

For the molecule `CC1(C)CC(N(C(=O)/C=C/c2ccc([N+](=O)[O-])o2)C2CCCCC2)CC(C)(C)N1`, the growth inhibition in test [1] (setting [7]) is -5%; in test [1] (setting [8]), 97% (active); in test [1] (at 50.0 µM) it was 5.6%; in test [2] (setting [7]), -3%; in test [2] (setting [8]), 98% (active); in test [2] (at 50.0 µM), 13.9%. The growth inhibition was -2% in test [3] (setting [7]); 99% (active) in test [3] (setting [8]); 40.2% in test [3] (at 50.0 µM); -6% in test [4] (setting [7]); 97% (active) in test [4] (setting [8]); 25.1% in test [4] (at 50.0 µM). The growth inhibition in test [5] (setting [7]) is -4%; in test [5] (setting [8]), 99% (active); in test [5] (at 50.0 µM), 7.95%; in test [6] (setting [7]) it was -1%; in test [6] (setting [8]), 97% (active); in test [6] (at 50.0 µM), 85% (active).

As for `CCCCCCN(S(=O)(=O)c1ccc([N+](=O)[O-])cc1)S(=O)(=O)c1ccc([N+](=O)[O-])cc1`, the growth inhibition in test [1] (setting [7]) was 23%; in test [1] (setting [8]), 48%; in test [1] (at 50.0 µM), 66.8%; in test [2] (setting [7]), -105%; in test [2] (setting [8]), 51%; in test [2] (at 50.0 µM) it was 73.7% (active). Also, the growth inhibition is 8% in test [3] (setting [7]); 48% in test [3] (setting [8]); 71.3% (active) in test [3] (at 50.0 µM); 8% in test [4] (setting [7]); 55% in test [4] (setting [8]); 68.7% in test [4] (at 50.0 µM). In addition, the growth inhibition in test [5] (setting [7]) is 32%; in test [5] (setting [8]), 50%; in test [5] (at 50.0 µM), 56.9%; in test [6] (setting [7]), 18%; in test [6] (setting [8]) it was 48%; in test [6] (at 50.0 µM) it was 73.8% (active).
